PubChem BioAssay AID1159580 (chemical genetic matrix, 2015)
In all, about 5,500 compounds went through this assay and about 2,000 (36%) were called active. Inconclusive results (about 18%) are left out. Cut-off read from the data, not from the text of the source: active = normalized growth mostly below about 0.91 (no sharp cut-off); inconclusive = no clear call, values can overlap the other calls; inactive = mostly above about 0.92. The list shows a part of the results.

Assay: chemical genetic growth profiling, strain panel (AID 1159580);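 note: tested at 20 µM; growth read once vehicle control cultures reached saturation at 30 °C; 1 = growth at the plate median or of vehicle wells; lower values mean less growth of the strain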
Conditions: S. cerevisiae deletion strains, growth OD
[1] = locus YDL101C, strain DUN1, hits give low values
[2] = locus YGR078C, strain PAC10, hits give low values
[3] = locus YHR030C, strain SLT2, hits give low values
[4] = locus YJR075W, strain HOC1, hits give low values
[5] = locus YMR263W, strain SAP30, hits give low values
[6] = locus YMR307W, strain GAS1, hits give low values
[7] = locus YNL153C, strain GIM3, hits give low values
[8] = locus YNL322C, strain KRE1, hits give low values
[9] = locus YPL241C, strain CIN2, hits give low values
[10] = locus YAL040C, strain CLN3, hits give low values
[11] = locus YCL061C, strain MRC1 (second series), hits give low values
[12] = locus YDR363W, strain ESC2, hits give low values
[13] = locus YER002W, strain NOP16, hits give low values
[14] = locus YNL175C, strain NOP13, hits give low values
[15] = locus YNL197C, strain WHI3, hits give low values
[16] = locus YNL224C, strain SQS1, hits give low values
[17] = locus YOR083W, strain WHI5 (second series), hits give low values
[18] = locus YAR019C, strain CDC15, hits give low values
[19] = locus YBL105C, strain PKC1, hits give low values
[20] = locus YBR135W, strain CKS1, hits give low values
[21] = locus YBR136W, strain MEC1, hits give low values
[22] = locus YBR160W, strain CDC28, hits give low values
[23] = locus YDL017W, strain CDC7, hits give low values
[24] = locus YDL028C, strain MPS1, hits give low values
[25] = locus YDL108W, strain KIN28, hits give low values
[26] = locus YDL132W, strain cdc53, hits give low values
[27] = locus YDL214C, strain PRR2, hits give low values
[28] = locus YDR052C, strain DBF4, hits give low values
[29] = locus YDR054C, strain cdc34, hits give low values
[30] = locus YDR226W, strain ADK1, hits give low values
[31] = locus YDR477W, strain SNF1, hits give low values
[32] = locus YER123W, strain YCK3, hits give low values
[33] = locus YER133W, strain GLC7, hits give low values
[34] = locus YFL009W, strain cdc4, hits give low values
[35] = locus YFL029C, strain CAK1, hits give low values
[36] = locus YFR003C, strain YPI1, hits give low values
[37] = locus YFR019W, strain FAB1, hits give low values
[38] = locus YFR028C, strain CDC14, hits give low values
[39] = locus YGR040W, strain KSS1, hits give low values
[40] = locus YGR052W, strain FMP48, hits give low values
[41] = locus YGR092W, strain DBF2, hits give low values
[42] = locus YHR079C, strain IRE1, hits give low values
[43] = locus YHR082C, strain KSP1, hits give low values
[44] = locus YHR205W, strain SCH9, hits give low values
[45] = locus YIL147C, strain SLN1, hits give low values
[46] = locus YJL095W, strain BCK1, hits give low values
[47] = locus YJL128C, strain PBS2, hits give low values
[48] = locus YJL157C, strain FAR1, hits give low values
[49] = locus YJR016C, strain ILV3, hits give low values
[50] = locus YJR066W, strain TOR1 (second series), hits give low values
[51] = locus YJR066W, strain TOR1, hits give low values
[52] = locus YKL048C, strain ELM1, hits give low values
[53] = locus YKL067W, strain YNK1, hits give low values
[54] = locus YKL101W, strain HSL1, hits give low values
[55] = locus YKL193C, strain SDS22, hits give low values
[56] = locus YKL203C, strain TOR2, hits give low values
[57] = locus YLR113W, strain HOG1, hits give low values
[58] = locus YLR133W, strain CKI1, hits give low values
[59] = locus YLR403W, strain SFP1, hits give low values
[60] = locus YML070W, strain DAK1, hits give low values
[61] = locus YMR001C, strain CDC5, hits give low values
[62] = locus YMR205C, strain PFK2 (second series), hits give low values
[63] = locus YMR277W, strain FCP1, hits give low values
[64] = locus YNL006W, strain LST8, hits give low values
[65] = locus YNL020C, strain ARK1, hits give low values
[66] = locus YNL161W, strain CBK1, hits give low values
[67] = locus YNL183C, strain NPR1, hits give low values
[68] = locus YNL207W, strain RIO2, hits give low values
[69] = locus YNL222W, strain SSU72, hits give low values
[70] = locus YNL307C, strain MCK1 (second series), hits give low values
[71] = locus YOL078W, strain AVO1, hits give low values
[72] = locus YOL136C, strain PFK27, hits give low values
[73] = locus YOR061W, strain CKA2, hits give low values
[74] = locus YOR119C, strain RIO1, hits give low values
[75] = locus YOR231W, strain MKK1, hits give low values
[76] = locus YOR329C, strain SCD5, hits give low values
[77] = locus YPL031C, strain PHO85, hits give low values
[78] = locus YPL153C, strain RAD53, hits give low values
[79] = locus YPL204W, strain HRR25, hits give low values
[80] = locus YPL209C, strain IPL1, hits give low values
[81] = locus YPL256C, strain CLN2, hits give low values
[82] = locus YPR025C, strain CCL1, hits give low values
[83] = locus YPR106W, strain ISR1, hits give low values
[84] = locus YPR111W, strain DBF20, hits give low values
[85] = strain NNK1, hits give low values
[86] = strain TSCII, hits give low values

Measured: normalized growth

ON=C(c1cccs1)c1cccs1
inactive: locus YAL013W, strain DEP1, hits give low values 0.947 | locus YBR229C, strain ROT2, hits give low values 0.94 | [1] 0.94 | locus YDL134C, strain PPH21, hits give low values 0.989 | locus YDR150W, strain NUM1, hits give low values 0.921 | locus YEL061C, strain CIN8, hits give low values 0.947 | [2] 0.928 | locus YHR087W, strain rtc3, hits give low values 0.965 | locus YJR043C, strain POL32, hits give low values 0.944 | [4] 0.927 | locus YLR058C, strain SHM2 (second series), hits give low values 0.959 | locus YML094W, strain GIM5, hits give low values 0.903 | locus YMR219W, strain ESC1, hits give low values 0.963 | [5] 0.957 | locus YNL128W, strain TEP1, hits give low values 1 | [7] 0.958 | locus YNL298W, strain CLA4 (second series), hits give low values 0.893 | locus YNR030W, strain Alg12, hits give low values 0.895 | locus YOL006C, strain TOP1, hits give low values 0.896 | locus YPL055C, strain LGE1, hits give low values 0.941 | [9] 0.876
active: [3] 0.383 | locus YLR039C, strain RIC1, hits give low values 0.62 | locus YLR085C, strain ARP6, hits give low values 0.673 | locus YLR262C, strain YPT6, hits give low values 0.657 | [6] 0.657 | [8] 0.924 | locus YPR135W, strain CTF4, hits give low values 0.637

O=C(Nc1ccccc1)c1cc([N+](=O)[O-])ccc1Cl
inactive: [10] 1.07 | [11] 0.989 | [12] 0.967 | [13] 0.972 | [2] 0.974 | locus YGR229C, strain SMI1, hits give low values 0.996 | [14] 0.996 | [15] 0.969 | [16] 0.976 | [8] 0.999 | [17] 0.958 | [9] 1

O=[N+]([O-])c1cc(Cl)cc([N+](=O)[O-])c1Nc1ccccc1
active: [3] 0.824
inactive: [18] 0.924 | [19] 0.927 | [20] 0.916 | [21] 0.923 | [22] 0.918 | [23] 0.937 | [24] 0.925 | [1] 0.919 | [25] 0.935 | [26] 0.91 | [27] 0.986 | [28] 0.94 | [29] 0.893 | [30] 0.934 | [31] 0.949 | [32] 0.975 | [33] 0.977 | [34] 0.917 | [35] 0.929 | [36] 0.938 | [37] 0.963 | [38] 0.942 | [39] 0.963 | [40] 1.1 | [41] 0.89 | [42] 0.976 | [43] 0.997 | [44] 0.965 | [45] 0.933 | [46] 0.921 | [47] 0.916 | [48] 0.957 | [49] 0.936 | [50] 0.946 | [51] 0.969 | [52] 0.93 | [53] 0.982 | [54] 0.96 | [55] 0.932 | [56] 0.989 | [57] 0.923 | [58] 0.954 | [59] 0.992 | [60] 0.987 | [61] 0.929 | [62] 0.998 | [63] 0.936 | [64] 0.926 | [65] 0.928 | [66] 0.92 | [67] 0.992 | [68] 0.935 | [69] 0.936 | [70] 0.943 | [71] 0.922 | [72] 0.981 | [73] 0.968 | [74] 1.03 | [75] 0.962 | [76] 0.926 | [77] 0.948 | [78] 0.965 | [79] 0.946 | [80] 0.933 | [81] 0.972 | [82] 0.922 | [83] 0.949 | [84] 0.934 | [85] 0.954 | [86] 0.915

O=C1NC(=O)C(c2ccccc2[N+](=O)[O-])=C1Nc1ccc(O)c(Cl)c1
inactive: [10] 0.951 | [11] 0.974 | [12] 0.964 | [13] 0.98 | [4] 1 | [5] 0.99 | [6] 1.04 | [7] 0.971 | [14] 0.953 | [15] 0.981 | [16] 0.996 | [17] 0.943 | [9] 0.982

O=C(Nc1ccccc1)Nc1ccc(Cl)cc1[N+](=O)[O-]
active: [3] 0.721 | [81] 0.809
inactive: [18] 0.977 | [19] 0.973 | [20] 0.976 | [21] 0.977 | [22] 0.964 | [23] 0.975 | [24] 0.974 | [1] 0.987 | [25] 0.988 | [26] 0.962 | [27] 0.917 | [28] 0.968 | [29] 0.97 | [30] 0.968 | [31] 0.947 | [32] 0.92 | [33] 0.959 | [34] 0.961 | [35] 0.977 | [36] 0.989 | [37] 0.933 | [38] 0.974 | [39] 0.938 | [40] 1.01 | [41] 0.932 | [42] 0.872 | [43] 0.926 | [44] 0.874 | [45] 0.972 | [46] 0.847 | [47] 0.958 | [48] 0.946 | [49] 0.972 | [50] 0.928 | [51] 0.903 | [52] 0.925 | [53] 0.93 | [54] 0.921 | [55] 0.968 | [56] 0.976 | [57] 0.888 | [58] 0.92 | [59] 0.944 | [60] 0.909 | [61] 0.977 | [62] 0.941 | [63] 0.974 | [64] 0.976 | [65] 0.909 | [66] 0.976 | [67] 0.906 | [68] 0.96 | [69] 0.985 | [70] 0.916 | [71] 0.97 | [72] 0.892 | [73] 0.956 | [74] 1.01 | [75] 0.835 | [76] 0.978 | [77] 0.948 | [78] 0.942 | [79] 0.925 | [80] 0.975 | [82] 0.979 | [83] 0.975 | [84] 0.963 | [85] 0.952 | [86] 0.965
